Here are results for 40 molecules from PubChem BioAssay (EPA / NIEHS).

Structures are written as SMILES. Active and inactive are the calls of the source. Rule for the calls: active = hit-call score of the fitted dose curve at least 0.9, where 1 is the maximum; inactive = score below 0.9.

The test can be described thus: ATG_AP_2_CIS: Attagene CIS-FACTORIAL HepG2 Assay for human Activator Protein 2 (AP-2) (AID 2282932). As to conditions: HepG2 AP-2 cis-reporter, Attagene transcription factor profiling; actives raise or lower the signal. Here is the method: ATG_CIS is a cell-based, multiplexed-readout assay that uses HepG2, a human liver cell line, with measurements taken at 24 hours after chemical dosing in a 24-well plate.ATG_AP_2_CIS is one of 52 assay component(s) measured or calculated from the ATG_CIS assay. It is designed to make measurements of mRNA induction, a form of inducible reporter, as detected with fluorescence intensity signals by Reverse transcription polymerase chain reaction (RT-PCR) and Capillary electrophoresis technology.Data from the assay component ATG_AP_2_CIS was analyzed into 1 assay endpoint. This assay endpoint, ATG_AP_2_CIS, was analyzed with bidirectional fitting relative to DMSO as the negative control and baseline of activity. Using a type of inducible reporter, measures of mRNA for gain or loss-of-signal activity can be used to understand the reporter gene at the transcription factor-level as they relate to the gene TFAP2A and TFAP2B and TFAP2D. Furthermore, this assay endpoint can be referred to as a primary readout, because this assay has produced multiple assay endpoints where this one serves a reporter gene function. To generalize the intended target to other relatable targets, this assay endpoint is annotated to the dna binding intended target family, where the subfamily is basic helix-turn-helix leucine zipper.
Human liver HepG2 cells are transiently transfected with multiple reporter transcription units (MRTUs) in 6-well plates using FuGene 6 reagent (Roche; 3 ml FuGene/1 mg DNA). The MRTU constructs are regulated by a cis-regulating element (promoter). […] A major difference between the CIS and TRANS system is that in CIS activities of endogenous TFs are measured, whereas the TRANS assay evaluates changes in activities of exogenous, chimeric NR-Gal4 proteins. […] At the end of 24 hour incubation, total RNA was isolated using TriZol reagent (Invitrogen). The isolated RNA is then reverse-transcribed using oligo(dT) primer and Mo-MLV reverse transcriptase (Invitrogen) with DNAse I (Ambion) treatment for 30 min. The one-tenth of the produced cDNA was amplified by PCR using Taq DNA polymerase (Invitrogen) and two reporter sequence-specific primers. The PCR products were fluorescently labeled by primer extension with 6-arboxyfluorescein (6-FAM) 5'-labeled reporter sequence-specific primer (2 min at 95 C, 20 s at 68 C and 10 min at 72 C) and these products were digested with 5U of HpaI (New England Biolabs) for 2h at 37 C. The fragments were purified using Qiaquick PCR columns (Qiagen), analyzed on an ABI 3130xL genetic analyzer (Applied Biosystems) with peak positions identified by using a set of X-rhodamine (ROX)-labeled MapMarker1000 molecular weight standards (BioVentures). The raw capillary electrophoresis data was processed using Attagraph software (Attagene).
As for `Nc1cnn(-c2ccccc2)c(=O)c1Cl`, the molecule was called inactive. In the case of `COP(=S)(OC)SCn1nnc2ccccc2c1=O`, the call was inactive. On to `COCC(=O)N(c1c(C)cccc1C)C(C)C(=O)OC` (stereo not given), for which the outcome was inactive. With `CCNP(=S)(OC)O/C(C)=C/C(=O)OC(C)C` (stereo not given), the call was inactive. `CC(C)Oc1cccc(NC(=O)c2ccccc2C(F)(F)F)c1`: the result was inactive. Turning to `Clc1nc(Cl)nc(Nc2ccccc2Cl)n1`, the call was inactive. For the molecule `N#Cc1c[nH]cc1-c1cccc2c1OC(F)(F)O2`, the AC50 was 13.5 µM (active). As to `COc1ccc(-c2ccccc2)cc1NNC(=O)OC(C)C`, the outcome was inactive. Turning to `O=P(O)(O)CCCl`, the molecule was classed as inactive. The same measure, in the same setting: the same measure for `COP(=O)(OC)O/C(C)=C/C(=O)N(C)C`: “inactive”; for `Cc1c(COC(=O)[C@@H]2[C@H](/C=C(\Cl)C(F)(F)F)C2(C)C)cccc1-c1ccccc1`: “inactive”. Turning to `CCC(C)n1c(=O)[nH]c(C)c(Br)c1=O` (stereo not given), the call was inactive.

In the case of `COC(=O)N(C(=O)N1CO[C@@]2(C(=O)OC)Cc3cc(Cl)ccc3C2=N1)c1ccc(OC(F)(F)F)cc1`, the molecule was classed as inactive.

On to `CC(C)N1C(=O)N(c2ccccc2)CSC1=NC(C)(C)C`, for which the result was inactive.

Consider `CCOc1nc(C(Cl)(Cl)Cl)ns1`, for which the molecule was called inactive. Still for that read-out and setting: the same measure for `O=C(O)c1c(Cl)ccc2cc(Cl)cnc12`: “inactive”; for `Nc1c(Cl)c(Cl)nc(C(=O)O)c1Cl`: “inactive”; for `CCOP(=O)(OCC)Oc1nc(Cl)c(Cl)cc1Cl`: “inactive”. For `CCCN(CC)CC1COC2(CCC(C(C)(C)C)CC2)O1` (stereo not given), the result was inactive. Take `CCCC(=NOCC)C1=C(O)CC(CC(C)SCC)CC1=O` (stereo not given): the call was inactive. As for `CS(=O)(=O)c1ccc(C(=O)C2C(=O)CCCC2=O)c([N+](=O)[O-])c1`, the call was inactive. On to `CCCCC(C#N)(Cn1cncn1)c1ccc(Cl)cc1` (stereo not given), for which the call was inactive. Still for that read-out and setting: under `CCN(CC)C(=O)C(C)Oc1cccc2ccccc12` (stereo not given) stands “inactive”; under `COC(=O)c1c(C(F)F)nc(C(F)(F)F)c(C2=NCCS2)c1CC(C)C`, “inactive”; under `CC(C)=CC1C(C(=O)OCc2coc(Cc3ccccc3)c2)C1(C)C` (stereo not given), “inactive”. Take `Cc1ccc(N=CN(C)C=Nc2ccc(C)cc2C)c(C)c1`: the outcome was inactive.

On to `CS(=O)(=O)c1cc(C(F)(F)F)ccc1C(=O)c1cnoc1C1CC1`, for which the result was inactive. For `COc1cc(Cl)c(OC)cc1Cl`, the call was inactive.

For `Clc1cccc(C(Cl)(Cl)Cl)n1`, the call was inactive.

As to `CNC(=O)Oc1cccc2ccccc12`, the molecule was classed as inactive.

Take `COCC(C)N(C(=O)CCl)c1c(C)csc1C` (stereo not given): the outcome was inactive.

On to `CCOP(=S)(OCC)Oc1nc(Cl)n(C(C)C)n1`, for which the molecule was classed as inactive. On the same count and under the same terms, under `CC1(C)C(C(=O)OC(C#N)c2cccc(Oc3ccccc3)c2)C1(C)C` (stereo not given) stands “inactive”; under `COP(=S)(OC)Oc1ccc([N+](=O)[O-])c(C)c1`, “inactive”. Same read-out and setting: the same measure for `CC(C)Nc1nc(Cl)nc(NC(C)C)n1`: “inactive”; for `Cc1nc(N(C)C)nc(OC(=O)N(C)C)c1C`: “inactive”. On the same count and under the same terms, the same measure for `CC1(C)C(C=C(Cl)Cl)C1C(=O)OC(C#N)c1cccc(Oc2ccccc2)c1` (stereo not given): “inactive”; for `Cc1cnc(C2=NC(C)(C(C)C)C(=O)N2)c(C(=O)O)c1` (stereo not given): “inactive”. Turning to `O=C(Nc1ccccc1-c1ccc(Cl)cc1)c1cccnc1Cl`, the result was inactive.

In the case of `CCN(CC)c1nc(C)cc(OP(=S)(OC)OC)n1`, the result was inactive.
